From PubChem BioAssay AID1851 (National Center for Advancing Translational Sciences (NCATS), 2009)
About 5,800 (36%) of roughly 16,000 compounds were called active. Roughly 23% stayed inconclusive and do not appear here. Calls follow the shape of the dose curve; as a rule, active = well fitted curve in the direction sought with a large enough effect; inconclusive = small, poorly fitted or top-dose-only effect, or effect the other way; inactive = no such curve, though single readings can be large or run the other way. The list shows a part of the results.

The compounds below were run against Cytochrome P450 2C19 (Homo sapiens) (UniProt P33261) (assay: Cytochrome panel assay with activity outcomes). Settings: recombinant CYP, pro-luciferin dealkylation, luminescence, p450-cyp2c19; series mostly up to 57.1 µM.
Chain of Cytochrome P450 2C19 (Homo sapiens) (P33261 whole entry, looked up): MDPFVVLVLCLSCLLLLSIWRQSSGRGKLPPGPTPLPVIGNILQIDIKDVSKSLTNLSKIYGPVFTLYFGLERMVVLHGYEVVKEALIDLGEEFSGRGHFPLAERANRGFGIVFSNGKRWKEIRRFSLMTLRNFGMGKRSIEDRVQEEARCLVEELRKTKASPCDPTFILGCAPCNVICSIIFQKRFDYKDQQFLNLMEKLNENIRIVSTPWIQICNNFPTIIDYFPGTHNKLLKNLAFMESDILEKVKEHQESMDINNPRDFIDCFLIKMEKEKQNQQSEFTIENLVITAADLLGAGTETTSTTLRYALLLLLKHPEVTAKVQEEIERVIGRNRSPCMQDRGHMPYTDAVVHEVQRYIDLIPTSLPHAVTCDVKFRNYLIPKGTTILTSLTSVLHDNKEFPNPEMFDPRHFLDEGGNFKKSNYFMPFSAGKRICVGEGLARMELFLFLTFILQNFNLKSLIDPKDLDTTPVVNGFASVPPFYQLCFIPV
% is scaled to controls: 0 for no effect and ±100 for the full control effect.

AC50, inactive:
CN1CCN(c2ncc3ncc(=O)n(-c4ccccc4)c3n2)CC1
CC(C)CN1CCCC2(CCN(C(=O)c3cnccn3)CC2)C1
CN(C)Cc1ccccc1-c1cc(NC2CC2)ncn1
COc1ccc(-n2c(=O)c(C)nc3cnc(N4CCNCC4)nc32)cc1
COc1ccc(/C=C/C(=O)Oc2cccc(/C=N/NC(=O)COc3c(C)cccc3C)c2)cc1
COc1cc(=O)n2c(n1)SCCC2
C[C@@H](CCc1ccc(O)cc1)NCCc1ccc(O)c(O)c1
N#Cc1cccc(NC(=O)N2CC[C@@]3(CCCN(C(=O)c4ccncc4)C3)C2)c1
O=C(c1cc(-c2ccco2)on1)N1CCOCC1
COc1ncc2nc(-c3cn(C)c4ccccc34)c(=O)n(-c3ccccc3)c2n1
Cc1cc2c(cc1C)-c1nnc(-c3ccc4ccccc4n3)n1C(C)(C)C2
COc1cccc(/C=N/n2nnc3c(cnn3-c3ccccc3)c2=O)c1
O=C(O)CCCCCn1c(SCC(=O)N2CCCC2)nc2ccsc2c1=O
CC[C@@]12CCCN3CCc4c(n(c5ccccc45)[C@](O)(C(=O)OC)C1)[C@H]32
Cc1cnc(CNc2nc(-c3ccoc3)nc3ccccc23)cn1
CCOc1cc(C)ccc1OCc1nnc(SCC(=O)c2cccc([N+](=O)[O-])c2)n1CC
COc1ccc([C@@H]2CNC(=O)C2)cc1OC1CCCC1
CCCCCCCCCCCCCCCC[N+](C)(C)CCN(Cc1ccc(OC)cc1)c1ncccn1
CCS(=O)(=O)N1CCC(C(=O)NCCN2CCN(Cc3ccccc3)CC2)CC1
CC(C)CN1CCCC2(CCN(C(=O)c3cccn3C)CC2)C1
CS(=O)(=O)N1CCC[C@@]2(CCN(C(=O)Nc3cccc(C#N)c3)C2)C1
C=CCNC(=O)C1CCN(S(=O)(=O)CC)CC1
CCn1c(=O)[nH]c2ccccc21

AC50, active:
Cc1ccc(S(=O)(=O)c2nc(S(=O)(=O)c3ccc(C)cc3)c(NCc3ccco3)s2)cc1 8.91 µM
FC(F)(F)c1ccccc1-c1ccc2ncnc(N3CCOCC3)c2c1 0.631 µM
COc1ccc(C(=S)Nc2ccccc2)cc1 3.98 µM
COc1ccc(NC(=O)CSc2nnc(Cc3cccn3C)n2CCc2ccccc2)c(OC)c1 3.16 µM
COc1ccc2cc3cc(C(=O)NCCN4CCN(c5ccccc5F)CC4)oc3nc2c1 28.2 µM
C#C[C@]1(O)CC[C@@H]2[C@H]3CCC4=CCCC[C@@H]4[C@@H]3CC[C@@]21C 3.98 µM
O=C(Nc1cccnc1)C1COc2ccccc2O1 (stereo unspecified) 11.2 µM
COc1ccc(NC(=O)CN(C)S(=O)(=O)c2ccc(Cl)cc2)c([N+](=O)[O-])c1 8.91 µM
Nc1c(-c2cccs2)cnn1-c1nc(-c2ccc(Cl)cc2Cl)cs1 0.0708 µM
NC(=O)c1ccc(C2SCC(=O)N2Cc2ccccc2)cc1 (stereo unspecified) 10 µM
CC(=O)c1ccc(NC(=O)C2(c3ccccc3)CCOCC2)cc1 14.1 µM
O=[N+]([O-])c1cccc(/C=N/Nc2cc(Cl)nc(-c3ccccc3)n2)c1 2 µM
S=C1SCN(Cc2ccccn2)CN1Cc1ccco1 2.24 µM
COc1ccc(C=O)cc1COc1ccc(C)cc1[N+](=O)[O-] 2.24 µM
Cc1ccc(C(C2C(=O)CC(C)(C)CC2=O)C2C(=O)CC(C)(C)CC2=O)s1 11.2 µM
Cc1ccc(-n2nnnc2Sc2nc([N+](=O)[O-])nn2C)cc1C 3.98 µM
CC1(C)OC(=O)C(=CNCC(O)c2ccccc2)C(=O)O1 (stereo unspecified) 11.2 µM
Cc1ccn2c(NC(=O)c3ccccc3)c(-c3cccs3)nc2c1 17.8 µM
C[C@@H](/C=C\c1cccc(Oc2ccc(F)cc2)c1)N(O)C(N)=O 3.98 µM
COc1ccc(Nc2ncc(C(=O)N3CCN(c4ccc(F)cc4)CC3)c3ccccc23)cc1 2.24 µM
O=c1c2ccccc2nnn1CSc1nnc(COc2ccc(Cl)cc2)n1Cc1ccco1 14.1 µM
CC1CC(C)CN(C/C=C/c2ccccc2[N+](=O)[O-])C1 (stereo unspecified) 7.08 µM
O=S(=O)(c1ccc(F)cc1)N1CC2CCCN2c2ccc(C(F)(F)F)cc21 (stereo unspecified) 2.24 µM
Cc1cc(Cl)ccc1OCCCC(=O)N1CCN(C)CC1 5.62 µM
CCC(C)n1c(NC(=O)c2ccccc2)c(C#N)c2nc3ccccc3nc21 (stereo unspecified) 28.2 µM
C/C(=N/NC(=O)c1ccc(C)s1)c1cccc(NC(=O)COc2ccc(Cl)cc2C)c1 3.16 µM
Cc1ccc(CSc2nnc3c(n2)OC2(Nc4ccccc4-3)C(=O)Nc3ccc(F)cc32)cc1 (stereo unspecified) 10 µM
Cc1ccccc1-n1ncc2c(SCC(=O)N3c4ccccc4CC3C)ncnc21 (stereo unspecified) 7.08 µM
O=C(c1coc(=O)c2ccccc12)N1CCN(Cc2ccccc2)CC1 2.24 µM

activity, negative = inhibition, inactive:
CC(C)(CCc1nc2ccccc2[nH]1)C(=O)O -0.413% [at 11.4 µM]
Clc1ccc(Cl)c(SCCCN2CCNCC2)c1 11.4% [at 11.4 µM]
CNC[C@@H](SC)c1ccc(O)c(O)c1 -19% [at 11.4 µM]
O=C(O)[C@@H]1[C@@H](C(=O)NCc2ccncc2)[C@@H]2C=C[C@@H]1O2 9.32% [at 11.4 µM]
Cc1cc([N+](=O)[O-])c(C)c(Br)c1C 8.85% [at 11.4 µM]
N=C1CCC[C@@H]1C(=S)SCCC(N)=O -14.4% [at 11.4 µM]
C#CCCCO/N=C1/C[C@@H](O)[C@@H](O)[C@@H]2[C@@H]3C(=O)N(C[C@@H]4CCCO4)C(=O)[C@H]3CC[C@@H]12 1.94% [at 11.4 µM]
O=C(N/N=C\c1cccc(O)c1)c1ccncc1 -1.11% [at 11.4 µM]
CC1=NCC[N@@+]1(CCc1ccccc1)Cc1ccccc1 32.9% [at 11.4 µM]
